Results filed as inconclusive are left out. Active and inactive are the calls of the source. The call rests on the fitted dose curve; in most records, active means well fitted activation curve with a large enough effect in the main read-out, with a control signal flat (not every such curve was filed as active); inconclusive means small, poorly fitted or top-dose-only effect, or effect the other way, or a change in a side signal; inactive means flat fitted curve, though single readings scatter.
target: 3',5'-cyclic-AMP phosphodiesterase 4B (Homo sapiens) (UniProt Q07343); assay: qHTS Assay for Inhibitors of PDE-IV (AID 607); conditions: HEK293 ACTOne CNG channel cells, membrane potential fluorescence; series mostly up to 22.9 µM
Summary of the method: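 HEK293 ACTOne cells with CNG channel (1000/well), endogenous PDE4; membrane potential dye, compounds up to 22.9 uM final. Fluorescence Ex 535/Em 590; RO 20-1724 (100 uM final) as reference.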

Chain of 3',5'-cyclic-AMP phosphodiesterase 4B (Homo sapiens) (Q07343 whole entry, looked up): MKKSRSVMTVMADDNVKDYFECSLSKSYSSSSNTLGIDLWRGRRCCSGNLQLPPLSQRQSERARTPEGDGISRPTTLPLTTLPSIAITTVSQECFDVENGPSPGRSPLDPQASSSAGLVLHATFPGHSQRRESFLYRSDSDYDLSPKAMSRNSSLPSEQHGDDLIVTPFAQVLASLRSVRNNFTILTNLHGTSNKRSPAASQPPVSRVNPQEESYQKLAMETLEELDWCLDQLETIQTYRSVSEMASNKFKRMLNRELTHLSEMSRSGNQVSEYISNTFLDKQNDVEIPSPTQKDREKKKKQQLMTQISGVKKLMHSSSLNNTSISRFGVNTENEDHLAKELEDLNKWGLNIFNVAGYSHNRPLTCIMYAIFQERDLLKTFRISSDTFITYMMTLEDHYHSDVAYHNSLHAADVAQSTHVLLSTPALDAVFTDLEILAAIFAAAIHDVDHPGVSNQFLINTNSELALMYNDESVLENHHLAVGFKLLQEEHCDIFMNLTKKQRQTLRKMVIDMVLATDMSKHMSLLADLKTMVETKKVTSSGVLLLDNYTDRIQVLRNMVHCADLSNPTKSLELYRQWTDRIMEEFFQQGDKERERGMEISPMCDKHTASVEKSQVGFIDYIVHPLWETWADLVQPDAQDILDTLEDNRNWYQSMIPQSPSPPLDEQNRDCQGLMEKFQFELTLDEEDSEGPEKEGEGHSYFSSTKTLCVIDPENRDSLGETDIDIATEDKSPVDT

Row | Compound | outcome
1 | Cc1cc2c(C(C)C)c(O)c(O)c(C=O)c2c(O)c1-c1c(C)cc2c(C(C)C)c(O)c(O)c(C=O)c2c1O | inactive
2 | C1COC(NC(C2CC2)C2CC2)=N1 | inactive
3 | Cc1oncc1C(=O)Nc1ccc(C(F)(F)F)cc1 | inactive
4 | NS(=O)(=O)c1cc2c(cc1Cl)NC=NS2(=O)=O | inactive
5 | Cc1ccc2c(c1)C(=O)[C@@]1(O)CCN(c3ccccc3)C1=N2 | inactive
6 | CCOC(=O)N1CCC(=C2c3ccc(Cl)cc3CCc3cccnc32)CC1 | inactive
7 | Cc1cn[nH]c1 | inactive
8 | CNC[C@H](O)c1cccc(O)c1 | inactive
9 | CCN(c1ccccc1)c1cc(NC)[n+](C)c(C)n1 | inactive
10 | Cc1[nH]c(=O)c(C#N)cc1-c1ccncc1 | inactive
11 | CC(C)(Sc1ccc(CCN(CCCCC2CCCCC2)C(=O)NC2CCCCC2)cc1)C(=O)O | inactive
12 | CCCCNc1cc(C(=O)O)cc(S(N)(=O)=O)c1Oc1ccccc1 | inactive
13 | COc1ccc2nc(S(=O)Cc3ncc(C)c(OC)c3C)[nH]c2c1 (centres undefined) | inactive
14 | CN1CCN(CCCN2c3ccccc3Sc3ccc(C(F)(F)F)cc32)CC1 | inactive
15 | O=NN(CCCl)C(=O)NCCCl | inactive
16 | NCCc1ccc(O)c(O)c1 | inactive
17 | NNCCc1ccccc1 | inactive
18 | N[C@@H]1CONC1=O | inactive
19 | O=c1n(CCCN2CCN(c3cccc(Cl)c3)CC2)nc2ccccn12 | inactive

From PubChem BioAssay (NCATS)
